# Measurements as given in PubChem BioAssay (NCATS).
# Records with an inconclusive call do not appear. A call without a number means that no potency is given here. Active and inactive are the calls of the source. Calls come from the whole dose curve; as a rule, active = well fitted inhibition curve with a large enough effect; inconclusive = small, poorly fitted or top-dose-only effect; inactive = flat fitted curve, though single readings scatter.
# What was measured:
# Assay in all cases: qHTS profiling for inhibitors of Plasmodium falciparum proliferation (AID 504749); note: nearly all actives have a fitted effect of over 60% in size
# Settings in all cases: P. falciparum in erythrocytes, SYBR Green DNA, 72 h; series mostly up to 28.7 µM
# [1] = tested on: ECU
# Procedure, shortened: (§1)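 In a 72 h erythrocytic culture (37 C, humidified, 5% CO2) at 2.5% hematocrit and 0.3% starting parasitemia, compounds were tested; SYBR Green I in detergent lysis buffer stained parasite DNA overnight.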
# [2] = tested on: FAB9
# Procedure, shortened: as §1
# [3] = tested on: GB4
# Procedure, shortened: as §1
# [4] = tested on: HB3
# Procedure, shortened: as §1
# [5] = tested on: ICS
# Procedure, shortened: as §1
# [6] = tested on: JCK
# Procedure, shortened: as §1
# [7] = tested on: N140
# Procedure, shortened: as §1
# [8] = tested on: P93_24
# Procedure, shortened: as §1
# [9] = tested on: P94_40
# Procedure, shortened: as §1
# [10] = tested on: PAD
# Procedure, shortened: as §1
# [11] = tested on: PC15
# Procedure, shortened: as §1
# [12] = tested on: PC26
# Procedure, shortened: as §1
# [13] = tested on: PC49
# Procedure, shortened: as §1
# [14] = tested on: SC27B
# Procedure, shortened: as §1
# [15] = tested on: TAB109
# Procedure, shortened: as §1
# [16] = tested on: TAB113
# Procedure, shortened: as §1
# [17] = tested on: TAB165
# Procedure, shortened: as §1
# [18] = tested on: W2
# Procedure, shortened: as §1
# Potency is the fitted concentration of half-maximal effect.
SMILES,Potency [1],Potency [2],Potency [3],Potency [4],Potency [5],Potency [6],Potency [7],Potency [8],Potency [9],Potency [10],Potency [11],Potency [12],Potency [13],Potency [14],Potency [15],Potency [16],Potency [17],Potency [18]
CC(C)(Oc1ccc(Cl)cc1)C(=O)O,inactive,inactive,inactive,inactive,inactive,inactive,inactive,inactive,inactive,inactive,inactive,inactive,inactive,inactive,inactive,inactive,inactive,inactive
CC(C)(CO)[C@@H](O)C(=O)NCCCO,inactive,inactive,inactive,inactive,inactive,inactive,inactive,inactive,inactive,inactive,inactive,inactive,inactive,inactive,inactive,inactive,inactive,inactive
NC(CO)(CO)CO,inactive,inactive,inactive,inactive,inactive,inactive,inactive,inactive,inactive,inactive,inactive,inactive,inactive,inactive,inactive,inactive,inactive,inactive
O=C1CCC(c2ccc(-n3ccnc3)cc2)=NN1,inactive,inactive,inactive,inactive,inactive,inactive,inactive,inactive,inactive,inactive,inactive,inactive,inactive,inactive,inactive,inactive,inactive,inactive
Cc1ccnc(NS(=O)(=O)c2ccc(N)cc2)n1,inactive,inactive,inactive,inactive,inactive,inactive,inactive,inactive,inactive,inactive,inactive,inactive,inactive,inactive,inactive,inactive,inactive,inactive
N[C@@H](Cc1cnc[nH]1)C(=O)O,inactive,inactive,inactive,inactive,inactive,inactive,inactive,inactive,inactive,inactive,inactive,inactive,inactive,inactive,inactive,inactive,inactive,inactive
Cc1c(C)n(CCN(C)C)c2ccc(C(=O)OCCN(C)C)cc12,inactive,inactive,,inactive,,inactive,inactive,inactive,inactive,inactive,inactive,inactive,inactive,inactive,inactive,inactive,inactive,
Oc1c(I)cc(I)c2cccnc12,inactive,inactive,,,,inactive,,,11.2 µM (active),,,,inactive,inactive,,inactive,,
Oc1c(I)cc(Cl)c2cccnc12,inactive,inactive,,inactive,,inactive,,inactive,12.6 µM (active),,inactive,inactive,inactive,,12.6 µM (active),,12.6 µM (active),inactive
CNCCC=C1c2ccccc2CCc2ccccc21,,inactive,8.49 µM (active),inactive,11.2 µM (active),,7.08 µM (active),,,,,,,,,,,1.51 µM (active)
Clc1ccc2c(c1)CCc1cccnc1C2=C1CCNCC1,,inactive,,inactive,11.2 µM (active),inactive,,,,,,13.5 µM (active),,inactive,,,,3.38 µM (active)
O=C1OC(c2ccc(O)cc2)(c2ccc(O)cc2)c2ccccc21,,inactive,inactive,inactive,inactive,inactive,,,inactive,inactive,inactive,inactive,inactive,inactive,inactive,inactive,inactive,inactive
CCCCCCCCCCOCC(O)CN (stereo not drawn),,inactive,9.53 µM (active),inactive,11.2 µM (active),inactive,,,,,,,,,,inactive,,
COc1cc(NS(C)(=O)=O)ccc1Nc1c2ccccc2nc2ccccc12,3.16 µM (active),3.98 µM (active),,5.01 µM (active),1.58 µM (active),3.55 µM (active),2 µM (active),3.16 µM (active),2.51 µM (active),1.41 µM (active),2.82 µM (active),5.36 µM (active),3.16 µM (active),2.24 µM (active),3.16 µM (active),2 µM (active),2.24 µM (active),2.13 µM (active)
CC(C)N=C(N)/N=C(\N)Nc1ccc(Cl)cc1,,,,,,,,,,,0.708 µM (active),1.61 µM (active),,,,inactive,,1.28 µM (active)
COc1cc2c(cc1OC)C(=O)C(CC1CCN(Cc3ccccc3)CC1)C2 (stereo not drawn),inactive,inactive,,inactive,,inactive,inactive,inactive,inactive,inactive,inactive,inactive,inactive,inactive,inactive,inactive,,
CCN1CCC[C@H]1CNC(=O)c1c(OC)ccc(Br)c1OC,inactive,inactive,,inactive,inactive,inactive,inactive,inactive,inactive,inactive,inactive,inactive,inactive,inactive,inactive,inactive,inactive,
CCN(CC)CCNC(=O)COc1ccc(Cl)cc1,,inactive,,inactive,12.6 µM (active),inactive,12.6 µM (active),11.2 µM (active),,11.2 µM (active),inactive,,,11.2 µM (active),,inactive,11.2 µM (active),13.5 µM (active)
CN1CCN(CCCN2c3ccccc3Sc3ccc(S(=O)(=O)N(C)C)cc32)CC1,4.47 µM (active),,,,1.41 µM (active),,,3.16 µM (active),3.16 µM (active),3.98 µM (active),,,,,,,3.98 µM (active),2.03 µM (active)
CCOC(=O)/C=C(C)/C=C/C=C(C)/C=C/c1c(C)cc(OC)c(C)c1C,,inactive,inactive,,,inactive,,,8.91 µM (active),,inactive,,inactive,,,3.55 µM (active),,
CC1=C(C(=O)OC(C)C)C(c2cccc([N+](=O)[O-])c2)C(C(=O)OC2CN(C(c3ccccc3)c3ccccc3)C2)=C(N)N1 (stereo not drawn),7.08 µM (active),,6.01 µM (active),11.2 µM (active),4.47 µM (active),,7.94 µM (active),6.31 µM (active),8.91 µM (active),10 µM (active),4.47 µM (active),7.57 µM (active),,10 µM (active),6.31 µM (active),7.08 µM (active),5.01 µM (active),5.36 µM (active)
